Screening results: PubChem BioAssay, National Center for Advancing Translational Sciences (NCATS)
The list is not random: actives were taken first. Their share in the collection is about 10%.
CtBP-E1A inh: qHTS Assay for Inhibitors of the CtBP/E1A Interaction | CtBP / adenovirus E1A interaction (AlphaScreen) | AlphaScreen GST-E1A/His-CtBP binding, 1536-well; hits give low values | activity change, % (concentration not given with the values) | 340,000 tested, 0.49% active; in the data active means activity change below about -65%; inconclusive means mostly about -30% to -63%
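Protein mix (5X: 125 nM each GST-E1A, His-CtBP) was incubated with pinned compound 2 h at 37 deg C in dark, in 50 mM Tris pH 8.0 buffer with 300 mM NaCl. Glutathione donor and nickel acceptor beads followed; AlphaScreen signal read after 1 h.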
HP1b binding inh: HTS for Inhibitors of HP1-beta Chromodomain Interactions with Methylated Histone Tails | Chromobox protein homolog 1 (Homo sapiens), P83916 | 390,000 tested, 0.56% active | Potency, µM (doses to about 114 µM), actives largely listed as inhibitors | AlphaScreen HP1-beta / biotin-H3K9me3 peptide binding | AID 540317, 2011; further: nearly all actives have a fitted effect of over 70% in size
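Compound inhibition of the preformed complex between 50 nM HP1-beta and 50 nM biotinylated H3K9me3 peptide was read by AlphaScreen. Buffer was PBS pH 7.4 with 0.01% Tween-20. Incubations ran 30 min at room temperature, with 10 ug/mL donor/acceptor beads.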
G9a block: qHTS Assay for Inhibitors of Histone Lysine Methyltransferase G9a. Histone-lysine N-methyltransferase EHMT2 (Homo sapiens), Q96KQ7. G9a H3K9 monomethylation, AlphaScreen, 2 h. Potency, µM (series often up to 102 µM), hits mostly inhibitors. 350,000 tested, 8.8% active. AID 504332, 2011; further: nearly all actives have a fitted effect of over 75% in size
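AlphaScreen detection with an anti-monomethyl H3K9 antibody quantified product after a 2 h room-temperature reaction containing 500 nM biotinylated H3K9 peptide, 20 µM SAM and 20 nM enzyme, which had been preincubated 15 min with compound.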
Six1-Eya2 blk: qHTS Assay for Inhibitors of the Six1/Eya2 Interaction; activity change, % (no concentration beside the values); 360,000 tested, 0.56% active; Homeobox protein SIX1 (Homo sapiens) + Protein phosphatase EYA2 (Homo sapiens), …; AlphaScreen GST-Six1/His-Eya2 binding, biochemical; hits give low values; AID 651725, 2012; in the data active means activity change below about -65%; inconclusive means mostly about -30% to -63%
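AlphaScreen luminescence read after one hour at 37 °C in darkness. Pin-transferred compounds met GST-Six1 and His-Eya2 protein (5X stock 250 nM/500 nM) plus glutathione donor and Ni-chelate acceptor beads (5X, 50 ug/mL).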
BAZ2B inh: qHTS Assay for Inhibitors of BAZ2B; AlphaScreen BAZ2B-H3K14Ac peptide displacement; Potency, µM (series often up to 114 µM), actives largely listed as inhibitors; 360,000 tested, 4.4% active; AID 504333, 2011; further: nearly all actives have a fitted effect of over 60% in size
Target sequence (Q9UIF8 whole entry, looked up): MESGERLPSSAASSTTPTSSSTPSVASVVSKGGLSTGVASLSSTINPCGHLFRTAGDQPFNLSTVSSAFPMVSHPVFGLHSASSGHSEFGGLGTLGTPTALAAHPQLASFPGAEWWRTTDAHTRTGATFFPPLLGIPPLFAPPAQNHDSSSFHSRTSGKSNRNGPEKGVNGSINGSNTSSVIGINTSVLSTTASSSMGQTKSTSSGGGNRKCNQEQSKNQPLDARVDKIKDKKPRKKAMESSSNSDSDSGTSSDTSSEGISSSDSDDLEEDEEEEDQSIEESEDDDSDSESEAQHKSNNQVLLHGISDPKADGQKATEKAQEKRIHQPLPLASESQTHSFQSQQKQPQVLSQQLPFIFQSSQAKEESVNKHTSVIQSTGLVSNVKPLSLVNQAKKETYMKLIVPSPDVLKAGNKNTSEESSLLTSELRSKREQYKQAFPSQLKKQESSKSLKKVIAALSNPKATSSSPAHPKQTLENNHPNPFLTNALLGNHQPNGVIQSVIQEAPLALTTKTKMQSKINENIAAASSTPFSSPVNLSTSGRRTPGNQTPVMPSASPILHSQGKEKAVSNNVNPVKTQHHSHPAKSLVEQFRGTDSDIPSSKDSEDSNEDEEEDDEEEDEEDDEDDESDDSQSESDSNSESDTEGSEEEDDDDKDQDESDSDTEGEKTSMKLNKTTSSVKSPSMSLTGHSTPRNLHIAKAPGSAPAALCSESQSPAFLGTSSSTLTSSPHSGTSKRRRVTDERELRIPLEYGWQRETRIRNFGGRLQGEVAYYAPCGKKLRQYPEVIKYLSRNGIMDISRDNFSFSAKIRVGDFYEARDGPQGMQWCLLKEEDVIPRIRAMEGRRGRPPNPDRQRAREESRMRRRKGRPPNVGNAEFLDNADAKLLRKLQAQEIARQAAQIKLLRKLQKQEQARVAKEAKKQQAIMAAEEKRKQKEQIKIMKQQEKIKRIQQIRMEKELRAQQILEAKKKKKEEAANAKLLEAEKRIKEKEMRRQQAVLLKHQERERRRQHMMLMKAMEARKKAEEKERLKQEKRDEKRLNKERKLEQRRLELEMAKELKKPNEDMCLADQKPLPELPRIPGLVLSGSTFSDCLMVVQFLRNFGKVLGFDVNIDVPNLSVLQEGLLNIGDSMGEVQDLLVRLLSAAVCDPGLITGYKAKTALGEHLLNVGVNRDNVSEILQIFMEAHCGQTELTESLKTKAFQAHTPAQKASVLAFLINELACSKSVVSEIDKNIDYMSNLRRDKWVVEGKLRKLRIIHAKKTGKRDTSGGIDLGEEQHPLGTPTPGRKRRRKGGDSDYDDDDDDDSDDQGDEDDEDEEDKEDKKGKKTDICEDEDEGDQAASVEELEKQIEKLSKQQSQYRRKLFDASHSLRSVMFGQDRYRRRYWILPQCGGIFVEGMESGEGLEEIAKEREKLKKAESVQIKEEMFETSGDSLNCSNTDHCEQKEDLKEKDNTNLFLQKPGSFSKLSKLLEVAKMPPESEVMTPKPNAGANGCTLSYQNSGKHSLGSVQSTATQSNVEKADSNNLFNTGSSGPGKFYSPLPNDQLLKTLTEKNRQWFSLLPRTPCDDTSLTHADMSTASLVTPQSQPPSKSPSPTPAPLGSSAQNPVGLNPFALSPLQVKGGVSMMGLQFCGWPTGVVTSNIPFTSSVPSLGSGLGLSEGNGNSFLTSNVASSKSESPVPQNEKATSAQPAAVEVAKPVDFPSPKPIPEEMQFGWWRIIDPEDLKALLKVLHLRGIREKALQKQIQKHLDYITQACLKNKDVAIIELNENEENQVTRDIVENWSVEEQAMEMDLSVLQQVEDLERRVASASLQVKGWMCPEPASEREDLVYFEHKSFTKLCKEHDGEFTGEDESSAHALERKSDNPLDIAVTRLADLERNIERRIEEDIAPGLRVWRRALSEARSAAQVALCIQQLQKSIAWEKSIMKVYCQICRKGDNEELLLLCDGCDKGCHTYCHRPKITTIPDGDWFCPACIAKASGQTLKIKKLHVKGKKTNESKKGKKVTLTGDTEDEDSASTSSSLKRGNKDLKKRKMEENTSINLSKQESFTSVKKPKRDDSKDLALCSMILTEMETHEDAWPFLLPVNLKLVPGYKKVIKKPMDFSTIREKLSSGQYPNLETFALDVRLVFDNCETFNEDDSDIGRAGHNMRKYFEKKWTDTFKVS
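AlphaScreen luminescence quantifies BAZ2B engagement of H3K14Ac peptide; the protein and biotinylated peptide are both at 50 nM final, buffer PBS pH 7.4 with 0.01% Tween-20, all steps at room temperature.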
JMJD2A Tudor inh: qHTS Assay for Inhibitors of JMJD2A-Tudor Domain | Lysine-specific demethylase 4A (Homo sapiens), O75164 | AlphaScreen JMJD2A-Tudor / H3K4me3 peptide binding | Potency, µM (top dose mostly 114 µM), usual class: inhibitors | 390,000 tested, 4.4% active; further: nearly all actives have a fitted effect of over 50% in size
Of the large screens only hits and unclear results are named; the others gave an inactive call; ! = a repeat was not active. Unless noted, the call rests on the fitted dose curve; in most records, active means well fitted inhibition curve with a large enough effect; inconclusive means small, poorly fitted or top-dose-only effect; inactive means no such curve, though single readings can be large or run the other way.

CCOC(=O)c1cc(-c2ccc(C)cc2)n(CC(=O)Nc2ccccc2F)c1C	none (no result: CtBP-E1A inh, Six1-Eya2 blk)
N[C@@H](Cc1ccc(O)cc1)C(=O)O	none (no result: CtBP-E1A inh, HP1b binding inh, Six1-Eya2 blk, BAZ2B inh, JMJD2A Tudor inh)
Cc1ccc(C#N)c(SCc2ccccc2F)n1	none (no result: G9a block)
Cn1c2ccccc2c2c(C(=O)N3CCN(c4ccccc4)CC3)cn(C3CCCC3)c(=O)c21	CtBP-E1A inh inconclusive, G9a block 50µM, Six1-Eya2 blk inconclusive, BAZ2B inh inconclusive, JMJD2A Tudor inh inconclusive
COc1ccc2c(-c3ccccc3)cc(N3CCOCC3)nc2c1	HP1b binding inh 25µM, G9a block 2.2µM, BAZ2B inh 25µM, JMJD2A Tudor inh 1.3µM
O=C1Nc2ccccc2C1Cc1ccc(OC(F)(F)F)cc1 (stereo not given)	none (no result: CtBP-E1A inh)
CCCCCC(=O)Nc1cc(S(=O)(=O)N2CCCCC2)ccc1N1CCOCC1	none
Cc1cc(OCC(=O)Nc2cnn(CCCC(=O)O)c2)ccc1Cl	G9a block 14µM!
CCOc1ccc(-c2nc(S(=O)(=O)c3ccccc3)c(N3CCC(C(N)=O)CC3)o2)cc1	HP1b binding inh inconclusive, BAZ2B inh inconclusive, JMJD2A Tudor inh 70.8µM (no result: G9a block)
COC(=O)c1ccc(NC(=O)C(=O)NCCc2csc(-c3ccc(F)cc3)n2)cc1	none (no result: CtBP-E1A inh, Six1-Eya2 blk)
Cc1oc(-c2ccccc2)cc1C(=O)Nc1cccc(/C=C/C(=O)O)c1	HP1b binding inh inconclusive, BAZ2B inh 45µM, JMJD2A Tudor inh inconclusive
O=C(N1CCC(O)(c2cccnc2)CC1)C12CC3CC(CC(C3)C1)C2	none
Cc1ccc(SCc2cn3c(C)csc3n2)cc1	G9a block inconclusive, BAZ2B inh 56.2µM
CC1=C(C(=O)N2CCOCC2)CC(CC(=O)NC2CCCC2)C(=O)N1Cc1ccc(F)cc1 (stereo not given)	none (no result: HP1b binding inh, G9a block, BAZ2B inh, JMJD2A Tudor inh)
COc1ccc(CNC(=O)C2CC=CCC2C(=O)O)cc1OC (stereo not given)	none
Cc1c(CCOC(=O)c2cc([N+](=O)[O-])cc([N+](=O)[O-])c2)sc[n+]1CC(=O)c1ccc(Br)cc1	G9a block 2.5µM, BAZ2B inh 50µM, JMJD2A Tudor inh inconclusive
COCCN(C(=S)Nc1c(C)cc(C)cc1C)C(C)c1cccnc1 (stereo not given)	HP1b binding inh inconclusive, G9a block 7.1µM
COc1ccc(C(CC(=O)N2CCCC2)c2c(O)cc(OC)cc2OC)cc1 (stereo not given)	none
CCOC(=O)COc1ccc2c3c(c(=O)oc2c1C)CCC3	none
CN(CCCNC(=O)C1CCN(S(=O)(=O)c2cccc3nsnc23)CC1)Cc1ccccc1	none
CC(C)N(C(=O)[C@H]1CC(CC(=O)NCc2ccco2)C(=O)N2CCc3c([nH]c4ccccc34)[C@]12C)C(C)C (stereo not given in full)	none (no result: G9a block, BAZ2B inh)
NC(=O)[C@@H]1CCCNc2c(F)cc([N+](=O)[O-])cc2C(=O)N[C@@H](CO)C(=O)N[C@@H](Cc2ccc(O)cc2)C(=O)N1	G9a block inconclusive
O=C(N/N=C/c1ccc(N2CCCCC2)o1)c1ccccc1	HP1b binding inh inconclusive, G9a block 10µM, JMJD2A Tudor inh 50µM
Cc1ccc2c(c1)c1c(n2CC(O)CNC2CCCCC2)CCCC1 (stereo not given)	CtBP-E1A inh inconclusive, HP1b binding inh inconclusive, G9a block 40µM, Six1-Eya2 blk inconclusive, BAZ2B inh 50µM, JMJD2A Tudor inh 32µM
O=C(COC(=O)CCC(=O)c1ccc(F)cc1)NCc1ccccc1Cl	none (no result: G9a block, BAZ2B inh)
Cc1nc(S/C(=C/c2ccc(OCc3ccc(C(=O)O)cc3)cc2)C(=O)O)n[nH]1	G9a block inconclusive, BAZ2B inh inconclusive, JMJD2A Tudor inh 2.8µM
COc1cccc(/C=N/NC(=O)c2cc(-c3ccccn3)nc3ccccc23)c1O	CtBP-E1A inh -95, Six1-Eya2 blk -75, JMJD2A Tudor inh 56µM
Cc1cc(NS(=O)(=O)c2ccccc2)c(C)c(Cl)c1O	HP1b binding inh inconclusive, G9a block 28µM, JMJD2A Tudor inh inconclusive
O=C(c1ccc(Cl)c(Cl)c1)N1CCC(=O)N([C@H](COCc2ccc(Cl)cc2)Cc2ccccc2)CC1	none (no result: HP1b binding inh, G9a block, BAZ2B inh, JMJD2A Tudor inh)
O=C(CCCc1ccccc1)Nc1ccnn1C1CCN(Cc2ccccn2)CC1	G9a block 79µM, BAZ2B inh inconclusive
Cc1[nH]c2ccccc2c1-c1nc2ccccc2[nH]1	G9a block inconclusive, BAZ2B inh inconclusive
Cc1oc2ncn(C)c(=O)c2c1C(=O)NCCCN(Cc1ccccc1)C(C)C	none (no result: CtBP-E1A inh, Six1-Eya2 blk)
COc1ccc(/C=C2\SC(=S)N(CCC(=O)NCCCn3ccnc3)C2=O)cc1	G9a block 56µM, BAZ2B inh 25µM (no result: CtBP-E1A inh)
Cc1nnc(N2C(=O)C(O)=C(C(=O)c3ccco3)C2c2cccc3ccccc23)s1 (stereo not given)	G9a block 50µM
O=S(=O)(O)c1cc(O)c2c(O)c(N=Nc3cc(Cl)ccc3O)c(S(=O)(=O)O)cc2c1	CtBP-E1A inh -95, HP1b binding inh 20µM, G9a block 10µM, Six1-Eya2 blk -75, BAZ2B inh 11µM, JMJD2A Tudor inh 10µM
O=C(CSc1n[nH]c(-c2ccco2)n1)Nc1ccc(Br)cc1	JMJD2A Tudor inh 45µM
Cc1ccccc1NC(=O)C1Cc2ccccc2CN1C(=O)c1ccco1 (stereo not given)	G9a block inconclusive
COC(=O)COc1cc(OCC(=O)OC)c2c(C)c(Cl)c(=O)oc2c1	G9a block 10µM
O=C(CCc1ccc(O)c(O)c1)NNC(=S)NCCc1ccccc1	JMJD2A Tudor inh inconclusive
CCOC(=O)N1CCN(CC(O)COCC2=CCC3CC2C3(C)C)CC1 (stereo not given)	HP1b binding inh inconclusive, BAZ2B inh 50µM, JMJD2A Tudor inh 3.5µM (no result: G9a block)
CCC(C)[C@H](NC(=O)N1CC(=O)Nc2ccccc21)C(=O)N[C@@H](C(=O)O)c1ccccc1 (stereo not given in full)	G9a block 79.4µM
CCN(CC)c1ccc(-c2nc3cnccn3c2NC2CCCC2)cc1	HP1b binding inh inconclusive, G9a block 50µM, JMJD2A Tudor inh 79µM
CCCC(=O)N(c1ccc2oc(=O)sc2c1)S(=O)(=O)c1cccs1	G9a block 40µM
COc1ccc(C2C=C(c3ccccc3)Nc3nc(CCCO)nn32)cc1 (stereo not given)	G9a block inconclusive
Cc1n[nH]c(=S)n(/N=C/c2ccccn2)c1=O	CtBP-E1A inh -87, G9a block inconclusive, Six1-Eya2 blk -79, BAZ2B inh inconclusive, JMJD2A Tudor inh 2.8µM
CN(c1ccccc1)S(=O)(=O)c1cccc(NC(=O)C2CCCO2)c1 (stereo not given)	none (no result: G9a block, BAZ2B inh)
CCCCCCCCN1C(=O)[C@H](CC(=O)NCc2cccc3ccccc23)C[C@@]2(C(=O)OCC)CCC=C12	none (no result: HP1b binding inh, G9a block, BAZ2B inh, JMJD2A Tudor inh)
